Assay results published in the supplement of paper PMC11628255, “Interference of metal ions on the bioluminescent signal of firefly, Renilla, and NanoLuc luciferases in high-throughput screening assays” (Frontiers in Chemistry, 2024).
± gives the standard deviation of the averaged measurements.

Columns and labels:
[1] = tested on: Renilla luciferase (RLuc); assay: residual bioluminescent signal relative to negative (DMSO) control; higher = less interference (more residual luciferase signal)
Procedure, shortened: (§1)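 Firefly, NanoLuc or Renilla luciferase, each purified, was combined with every metal salt at final concentrations of 0.01, 1 and 5 mM in 384-well plates containing screening or HEPES buffer. The aqueous salts and enzyme were pre-incubated for 10 min at room temperature, and luminescence was measured 10 min after substrate was added, with triplicate wells. Residual signal expresses each well's luminescence as a percentage of the mean of the vehicle-only wells on that plate.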

[2] = tested on: NanoLuc luciferase (NLuc); assay: as above
Procedure, shortened: as §1

[3] = metal salt concentration 0.01 mM, HEPES conditions (100 mM HEPES, 0.05% BSA, 0.3 M sodium ascorbate, pH 7.5)
[4] = metal salt concentration 0.01 mM, screening conditions (50 mM Tris-HCl, […] KH2PO4, […] NaCl, 0.25 mM EDTA, 0.1% BSA, 0.3 M sodium ascorbate, pH 7.4)
[5] = metal salt concentration 1 mM, HEPES conditions (100 mM HEPES, 0.05% BSA, 0.3 M sodium ascorbate, pH 7.5)
[6] = metal salt concentration 1 mM, screening conditions (50 mM Tris-HCl, […] KH2PO4, […] NaCl, 0.25 mM EDTA, 0.1% BSA, 0.3 M sodium ascorbate, pH 7.4)
[7] = metal salt concentration 5 mM, HEPES conditions (100 mM HEPES, 0.05% BSA, 0.3 M sodium ascorbate, pH 7.5)
[8] = metal salt concentration 5 mM, screening conditions (50 mM Tris-HCl, […] KH2PO4, […] NaCl, 0.25 mM EDTA, 0.1% BSA, 0.3 M sodium ascorbate, pH 7.4)
[9] = metal salt concentration 0.01 mM, HEPES conditions (100 mM HEPES, 0.1% BSA, pH 7.5)
[10] = metal salt concentration 0.01 mM, screening conditions (PBS, 0.1% BSA, pH 7.4)
[11] = metal salt concentration 1 mM, HEPES conditions (100 mM HEPES, 0.1% BSA, pH 7.5)
[12] = metal salt concentration 1 mM, screening conditions (PBS, 0.1% BSA, pH 7.4)
[13] = metal salt concentration 5 mM, HEPES conditions (100 mM HEPES, 0.1% BSA, pH 7.5)
[14] = metal salt concentration 5 mM, screening conditions (PBS, 0.1% BSA, pH 7.4)

SMILES	residual bioluminescent signal [1, 3] [%]	residual bioluminescent signal [1, 4] [%]	residual bioluminescent signal [1, 5] [%]	residual bioluminescent signal [1, 6] [%]	residual bioluminescent signal [1, 7] [%]	residual bioluminescent signal [1, 8] [%]	residual bioluminescent signal [2, 9] [%]	residual bioluminescent signal [2, 10] [%]	residual bioluminescent signal [2, 11] [%]	residual bioluminescent signal [2, 12] [%]	residual bioluminescent signal [2, 13] [%]	residual bioluminescent signal [2, 14] [%]
O=[N+]([O-])[O-].O=[N+]([O-])[O-].[Ca+2] [calcium nitrate]	83 ± 5.8	79.9 ± 9.1	92.3 ± 4.3	86.7 ± 4.6	106 ± 6.2	19.5 ± 7.2						
O=[N+]([O-])[O-].O=[N+]([O-])[O-].[Zn+2] [zinc nitrate]	86 ± 1.9	96.8 ± 8.7	11.8 ± 2.2	85.7 ± 3.5	1.13 ± 0.12	14.9 ± 12						
O=[N+]([O-])[O-].O=[N+]([O-])[O-].O=[N+]([O-])[O-].[Al+3] [aluminium nitrate]	85.7 ± 7.3	91.1 ± 1	7.39 ± 0.84	90.2 ± 1.4	103 ± 2.5	94.2 ± 6.2						
O=[N+]([O-])[O-].O=[N+]([O-])[O-].[Pb+2] [lead(II) nitrate]	102 ± 1.7	112 ± 8.2	42.9 ± 4.4	69.9 ± 14	30.2 ± 3.3	5.96 ± 0.97	94 ± 3.2	93.8 ± 2.2	26.7 ± 2.9	88.2 ± 4.3	7.56 ± 0.53	44.2 ± 9
O=[N+]([O-])[O-].O=[N+]([O-])[O-].[Cd+2] [cadmium nitrate]	100 ± 15	102 ± 9.5	11.8 ± 0.97	45.6 ± 6.1	1.41 ± 0.32	12.2 ± 3.1	93.8 ± 1.4	98.2 ± 1.1	74.64 ± 0.51	62.1 ± 7.8	84.1 ± 2.6	22.1 ± 1.6
O=[N+]([O-])[O-].O=[N+]([O-])[O-].[Cu+2] [copper(II) nitrate]	99.3 ± 10	104 ± 6.5	0.774 ± 0.61	0.583 ± 0.34	0.774 ± 0.24	0.897 ± 0.62	95.5 ± 6.9	90.4 ± 2.7	0.235 ± 0.062	0.732 ± 0.11	0.689 ± 0.91	0.201 ± 0.12
O=[N+]([O-])[O-].[Na+] [sodium nitrate]	93.9 ± 5.2	101 ± 3.4	96.7 ± 2.8	97.6 ± 5.2	109 ± 7.3	107 ± 2.8						
[Cl][Sn][Cl] [tin(II) chloride]	103 ± 4.7	96.3 ± 7.4	103 ± 11	95.3 ± 12	92.9 ± 2.4	11.3 ± 2.3	95.8 ± 2.9	97 ± 5.1	90.1 ± 5	84.2 ± 6.6	87.3 ± 5	0.413 ± 0.39
O=[N+]([O-])[O-].O=[N+]([O-])[O-].O=[N+]([O-])[O-].[Ga+3] [gallium(III) nitrate]	105 ± 12	98.9 ± 6	10.6 ± 0.8	112 ± 11	3.03 ± 1.8	1.92 ± 1.4						
O=[N+]([O-])[O-].[Ag+] [silver nitrate]								28 ± 4.6		1.98 ± 0.46		2.05 ± 0.58
O=[N+]([O-])[O-].O=[N+]([O-])[O-].[Ni+2] [nickel(II) nitrate]	82.5 ± 12	99.08 ± 0.95	57.9 ± 4.5	79.3 ± 3.2	22.4 ± 2.8	52.7 ± 11						
O=[N+]([O-])[O-].[K+] [potassium nitrate]	110 ± 7.7	101 ± 7.9	104 ± 1.4	108 ± 11	109 ± 5.3	102 ± 3.8	95.2 ± 2.4	104 ± 1.6	90.9 ± 1.1	94.9 ± 3.4	101 ± 2	101 ± 4.7
O=[N+]([O-])[O-].[Li+] [lithium nitrate]	88.6 ± 6.9	87.4 ± 5.8	94.2 ± 14	86.8 ± 1.4	97.7 ± 6.4	88.5 ± 5.5						
